Assay results taken from the supplement of paper PMC10646978.
± gives the standard deviation.

Experiments:
Details in all cases: modulator concentration 10 µM
[1] = test system: RAW-Dual (murine macrophage reporter line); test: NF-kB reporter (SEAP) activity fold change vs agonist alone; higher = enhanced NF-kB activity
Summary of the method: (§1)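 Compound reached 10 μM final in each well by pin transfer, onto RAW-Dual murine macrophage reporter cells seeded at 50 000 per well in 384-well plates. After 1 hour at 37 °C, the cells were stimulated overnight with a PRR agonist. SEAP in the supernatant was read with QUANTI-Blue at 620 nm absorbance for NF-κB, and Lucia luciferase was read with QUANTI-Luc luminescence for IRF. Each signal was turned into fold change against the mean agonist-only control on the same plate, and two replicate plates were averaged with propagated errors.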

[2] = test system: RAW-Dual (murine macrophage reporter line); test: IRF reporter (Lucia luciferase) activity fold change vs agonist alone; higher = enhanced IRF activity
Summary of the method: as §1

[3] = test system: RAW-Dual (murine macrophage reporter line); test: viability score (confluency relative to resting cells, overnight) (fraction); higher = more viable, active = viable (0.7 or more)
Summary of the method: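 A compound met the cutoff when both of two confluency masks exceeded 70% of resting cells. Those masks were made with IncuCyte software from IncuCyte images of RAW-Dual macrophages treated overnight at 10 μM final. This is the basis of the viability score, which is confluency relative to resting cells.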

[4] = agonist: CpG ODN 1826 0.5 ug/mL

SMILES | NF-kB reporter [1, 4] | NF-kB reporter ([1]; agonist: LPS 0.1 ug/mL) | NF-kB reporter ([1]; agonist: MPLA […]) | IRF reporter ([2]; agonist: 3'3'-cGAMP 10 ug/mL) | IRF reporter ([2]; agonist: LPS 0.1 ug/mL) | IRF reporter ([2]; agonist: MPLA […]) | viability score [3]
N#Cc1c(NC(=O)c2cccc3ccccc23)sc2c1CCCC2 | 1.67 ± 0.13 | 0.863 ± 0.073 | 1.14 ± 0.12 | 0.616 ± 0.019 | 1.35 ± 0.18 | 1.48 ± 0.23 | 0.879 (active)
CC12CC3(C)CC(C)(C1)CC(C(=O)NC(C)(C)CO)(C2)C3 | 0.866 ± 0.067 | 0.867 ± 0.097 | 0.879 ± 0.09 | 0.996 ± 0.067 | 1.42 ± 0.096 | 1.52 ± 0.16 | 1 (active)
CC(C)c1ccc(N(CC(=O)NCCSCc2ccc(Cl)cc2)S(C)(=O)=O)cc1 | 0.597 ± 0.058 | 0.909 ± 0.076 | 0.918 ± 0.08 | 0.588 ± 0.04 | 1.14 ± 0.066 | 1.07 ± 0.13 | 1.01 (active)
Cc1cccc(C(=O)N2N=C(c3ccccc3)CC2(O)C(F)(F)F)c1 (configuration not stated) | 1.29 ± 0.1 | 1.13 ± 0.062 | 1.46 ± 0.087 | 1.58 ± 0.049 | 3.2 ± 0.32 | 1.79 ± 0.12 | 0.254 (inactive)
Cl.Cl.Cn1cc(CNCC2CCN(c3ncc(C(=O)NO)cn3)CC2)c2ccccc21 | 1.84 ± 0.11 | 1.72 ± 0.15 | 2.69 ± 0.12 | 0.067 ± 0.0071 | 0.396 ± 0.025 | 0.692 ± 0.054 | 0.0605 (inactive)
CN(C)CCCN1c2ccccc2CCc2ccc(Cl)cc21.Cl | 0.559 ± 0.098 | 1.15 ± 0.43 | 1.64 ± 0.2 | 0.503 ± 0.02 | 1.18 ± 0.53 | 1.78 ± 0.18 | 0.239 (inactive)
O=C(NN=Cc1c(O)ccc2ccccc12)c1ccccc1I | 1.54 ± 0.47 | 1.11 ± 0.096 | 1.02 ± 0.099 | 0.847 ± 0.043 | 1.47 ± 0.15 | 1.55 ± 0.17 | 1 (active)
CC(C)(C)c1cc(C(=O)NN=Cc2ccc([N+](=O)[O-])cc2)[nH]n1 | 0.924 ± 0.12 | 0.953 ± 0.083 | 0.893 ± 0.09 | 0.858 ± 0.061 | 1.2 ± 0.11 | 1.02 ± 0.072 | 1.01 (active)
CC(COc1ccccc1)N(CCCl)Cc1ccccc1.Cl (configuration not stated) | 0.328 ± 0.025 | 0.177 ± 0.015 | 0.355 ± 0.012 | 0.053 ± 0.0051 | 0.0504 ± 0.0018 | 0.0594 ± 0.011 | 0.186 (inactive)
Cc1cccc(C(C)C)c1NC(=O)c1ccccc1Br | 0.951 ± 0.16 | 0.956 ± 0.085 | 0.953 ± 0.074 | 0.988 ± 0.044 | 1.28 ± 0.23 | 1.14 ± 0.12 | 0.971 (active)
CCN(CC)C(=S)SSC(=S)N(CC)CC | 1.2 ± 0.097 | 0.633 ± 0.041 | 2.07 ± 0.22 | 2.71 ± 0.29 | 0.201 ± 0.025 | 0.114 ± 0.018 | 0.461 (inactive)
Nc1nc(NC2CC2)c2ncn([C@H]3C=C[C@@H](CO)C3)c2n1.Nc1nc(NC2CC2)c2ncn([C@H]3C=C[C@@H](CO)C3)c2n1.O=S(=O)(O)O | 1.1 ± 0.26 | 1.02 ± 0.057 | 1.04 ± 0.093 | 0.864 ± 0.065 | 1.2 ± 0.15 | 1.07 ± 0.12 | 0.791 (active)
COc1ccc(C(=O)OCCCN2C(=O)c3ccccc3C2=O)cc1 | 0.926 ± 0.15 | 0.986 ± 0.093 | 0.916 ± 0.071 | 0.967 ± 0.036 | 1.26 ± 0.13 | 1.41 ± 0.2 | 1 (active)
O=c1c(-c2ccccc2)coc2cc(O)ccc12 | 1.2 ± 0.089 | 1.09 ± 0.11 | 1.13 ± 0.049 | 0.886 ± 0.051 | 1 ± 0.11 | 0.973 ± 0.097 | 1 (active)
O=C(NCCCO)C(=O)Nc1ccccc1F | 0.815 ± 0.07 | 0.894 ± 0.045 | 1 ± 0.099 | 0.968 ± 0.062 | 1.39 ± 0.08 | 1.46 ± 0.14 | 1 (active)
Nc1ccccc1NC(=O)c1ccc(CNc2nccc(-c3cccnc3)n2)cc1 | 2.46 ± 0.12 | 1.73 ± 0.15 | 2.58 ± 0.15 | 0.0523 ± 0.0046 | 0.16 ± 0.016 | 0.186 ± 0.051 | 0.56 (inactive)
Cc1occc1C(=O)NN=Cc1cc([N+](=O)[O-])ccc1O | 1.12 ± 0.11 | 0.959 ± 0.12 | 1.16 ± 0.079 | 0.681 ± 0.096 | 1.23 ± 0.095 | 1.27 ± 0.28 | 0.997 (active)
c1ccc2[nH]c(-c3cscn3)nc2c1 | 1.14 ± 0.16 | 1.16 ± 0.21 | 0.915 ± 0.055 | 0.81 ± 0.037 | 1.17 ± 0.17 | 1.04 ± 0.13 | 0.995 (active)
Cl.O=S(=O)(c1cccc2cnccc12)N1CCCNCC1 | 0.76 ± 0.1 | 1.01 ± 0.27 | 1.06 ± 0.06 | 0.825 ± 0.033 | 0.85 ± 0.15 | 0.558 ± 0.083 | 0.992 (active)
CSc1nc2ccc(Nc3nc(N4CCCC4)nc(N4CCCC4)n3)cc2s1 | 0.838 ± 0.086 | 0.962 ± 0.06 | 1.05 ± 0.096 | 0.906 ± 0.043 | 1.31 ± 0.13 | 1.55 ± 0.15 | 1.02 (active)
CC(C)Cc1ccc(C(C)C(=O)O)cc1.NCCCC[C@H](N)C(=O)O (configuration not stated) | 1.11 ± 0.26 | 0.97 ± 0.05 | 0.963 ± 0.064 | 0.903 ± 0.032 | 1.47 ± 0.16 | 1.41 ± 0.18 | 0.536 (inactive)
N#CC(=Cc1c(F)cccc1Cl)C(=O)Nc1ccc(Cl)cc1 | 1.08 ± 0.22 | 0.977 ± 0.077 | 0.952 ± 0.079 | 0.746 ± 0.17 | 1.3 ± 0.22 | 1.25 ± 0.13 | 1.01 (active)
Cc1[nH]c2ccc(Br)cc2c(=O)c1CN1CCOCC1 | 1.06 ± 0.062 | 0.995 ± 0.11 | 0.972 ± 0.027 | 1.01 ± 0.073 | 0.973 ± 0.1 | 0.937 ± 0.16 | 0.995 (active)
CC(=O)Nc1c(-c2ccc3ccccc3c2)nc2ccccn12 | 1.37 ± 0.33 | 0.942 ± 0.079 | 1.07 ± 0.11 | 0.949 ± 0.032 | 1.14 ± 0.15 | 1.16 ± 0.14 | 0.995 (active)
CC(C)NCC(O)COCCOc1ccc(C(C)(C)C)cc1.Cl (configuration not stated) | 0.593 ± 0.039 | 1.06 ± 0.079 | 1.13 ± 0.079 | 0.569 ± 0.034 | 1.31 ± 0.14 | 1.57 ± 0.37 | 0.934 (active)
COC(c1ccccc1)(c1ccccc1)[C@H](Oc1nc(C)cc(C)n1)C(=O)O | 1.32 ± 0.18 | 1.08 ± 0.11 | 0.901 ± 0.055 | 1.05 ± 0.043 | 1.3 ± 0.14 | 1.15 ± 0.11 | 1 (active)
